Results reported in ChEMBL document CHEMBL3433997, “St. Jude Leishmania screening dataset” (2016).

Biological target: Solute carrier family 2, facilitated glucose transporter member 1 (Homo sapiens) (UniProt P11166)
Test: ST_JUDE_LEISH: Cytotoxicity at 2uM final concentration against transgenic Leishmania Mexicana promastigotes LmGLUT1 that are glucose transport deficient and complemented with the human glucose transporter GLUT1. Activity is measured by DNA content using SYBR green in vitro
Assay type: functional

Sequence of Solute carrier family 2, facilitated glucose transporter member 1 (Homo sapiens) (P11166 whole entry): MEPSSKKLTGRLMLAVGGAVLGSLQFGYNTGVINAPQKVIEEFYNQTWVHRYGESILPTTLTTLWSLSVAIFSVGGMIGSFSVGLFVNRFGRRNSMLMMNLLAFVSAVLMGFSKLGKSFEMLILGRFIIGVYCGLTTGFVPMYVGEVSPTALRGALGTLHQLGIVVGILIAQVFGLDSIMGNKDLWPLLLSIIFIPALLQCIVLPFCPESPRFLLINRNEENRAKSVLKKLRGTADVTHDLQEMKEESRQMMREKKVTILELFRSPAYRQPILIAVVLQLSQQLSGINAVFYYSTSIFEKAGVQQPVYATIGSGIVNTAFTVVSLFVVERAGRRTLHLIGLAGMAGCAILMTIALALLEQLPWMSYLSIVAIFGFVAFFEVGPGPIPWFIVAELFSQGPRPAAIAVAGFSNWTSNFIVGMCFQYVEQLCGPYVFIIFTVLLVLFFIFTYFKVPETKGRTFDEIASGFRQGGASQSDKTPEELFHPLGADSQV

Going from `NC1CCN(Cc2ccc(-c3ccc(-c4nc5cc(F)ccc5[nH]4)cc3)cc2)C1` (centres undefined) to `Nc1ccc(-c2nc3cc(Oc4ccc5[nH]c(-c6ccc(N)cc6)nc5c4)ccc3[nH]2)cc1`, the inhibition falls from 6.38% to -3.07%.

First: OCCN1CCN(Cc2cccc(-c3ccc(-c4nc5cc(C(F)(F)F)ccc5[nH]4)s3)c2)CC1
Second: CN1CCN(Cc2c(O)ccc3c(=O)c(Oc4ccc(C(C)(C)C)cc4)c(C(F)(F)F)oc23)CC1
The inhibition of the first is lower: 2.38% for the first, 70.7% for the second.

Compared with `CCCN(C(=O)c1ccccc1C)c1nnc(-c2ccccc2C)s1`, `COc1cc(NC(=O)/C=C/c2cccc3cc[nH]c23)ccc1OCCN(C(C)C)C(C)C` is higher in inhibition: -1.25% for the first, 2.46% for the second.

Going from `C=CCN1C(=O)c2[nH]nc(-c3cc(C)c(C)cc3O)c2C1c1cccc(Br)c1` (centres undefined) to `COc1cc(-c2nc(-c3ccc([N+](=O)[O-])cc3)c(-c3ccccc3)[nH]2)cc(OC)c1O`, the inhibition rises from 2.03% to 3.48%.

Compared with `CCN1CCC(N(CCCCCCc2ccc(C(F)(F)F)cc2)C(=O)Cn2c(CCc3cccc(F)c3F)cc(=O)c3ccccc32)CC1`, `CN1CCCCC1CCc1cc(C(=O)Nc2ccc(-c3ccc(O)cc3)cc2)ccc1O` (centres undefined) is lower in inhibition: 5.17% for the first, 1.7% for the second.

First: COc1cc(-c2[nH]c(-c3ccc(OCCN(C)C)cc3)cc2-c2ccncc2)ccc1Cl
Second: CN(C)C=Nc1ccc(OCCCCCCOc2ccc(N=CN(C)C)cc2)cc1
The inhibition of the first is lower: 1.46% for the first, 3.14% for the second.

Going from `O=C(/C=C/c1ccc(Cl)c(Cl)c1)NCCCCCN1CCN(C(=O)Nc2ccc(OC(F)F)cc2)CC1` to `CON=Cc1ccn(-c2ccc(O)c3c2C[C@H]2C[C@H]4[C@H](N(C)C)C(O)=C(C(N)=O)C(=O)[C@@]4(O)C(O)=C2C3=O)c1`, the inhibition rises from 2.15% to 5.15%.
